High-throughput results from PubChem BioAssay.
HT1080 IDH1KD tx: qHTS for induction of synthetic lethality in tumor cells producing 2HG: qHTS for the HT-1080-IDH1KD cell line | HT-1080 IDH1 knockdown viability, ATP luminescence, 48 h | Potency, µM (titrated, usually from 46.1 µM), inactives show top-dose activity, negative = toxicity, usual class: cytotoxic | 360,000 compounds, 2% hits;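 note: potency is the fitted concentration of half-maximal effect; 0% = DMSO wells and -100% = cell-free medium wells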
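IDH1KD HT-1080 cells, 750/well, RPMI + 5% FBS; compound pinned after 2 h settling; 48 h, 37 °C; CellTiter-Glo luminescence; % activity normalised to DMSO and no-cell wells; curves fitted, classed by r2 and efficacy.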
IL1B secr inh: qHTS for Inhibitors of Inflammasome Signaling: IL-1-beta AlphaLISA Primary Screen; AID 743279, 2014; activity change, % at 57.5 µM; 360,000 compounds, 4.7% hits; THP-1 LPS/ATP IL-1B secretion, AlphaLISA, 16 h; hits give low values; in the data active = activity change below about -50%; inconclusive = mostly about -30% to -49%
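THP-1 cells pretreated 1 hr with compounds (up to 57.5 uM final), then stimulated with LPS (250 ng/mL final) plus ATP (1.25 mM final); secreted IL-1B measured by AlphaLISA after 16 hr, decreased signal indicating inhibition.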
DT40 TDP1 CPT: qHTS for Inhibitors of human tyrosyl-DNA phosphodiesterase 1 (TDP1): qHTS in cells in presence of CPT. chicken DT40 Tdp1-/-;hTDP1 cells + 20 nM CPT, ATP luminescence, 48 h. Potency, µM (series often up to 46.2 µM), inactives show top-dose activity change, negative = growth inhibition, usual class: inhibitors. 420,000 compounds, 12% hits. AID 686979, 2013; note: potency is the fitted concentration of half-maximal effect; nearly all actives have a fitted effect of over 55% in size
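Chicken DT40 Tdp1-/- cells stably complemented with human TDP1 were seeded at 400 cells/well in medium containing 20 nM camptothecin, exposed to pin-transferred compounds, and grown at 37 °C for at least 48 hr. Viability was read as ATP luminescence.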
DT40 TDP1 no CPT: qHTS for Inhibitors of human tyrosyl-DNA phosphodiesterase 1 (TDP1): qHTS in cells in absence of CPT. DT40 Tdp1-/- hTDP1 cells, no CPT, ATP luminescence, 48 h. Potency, µM (titrated, usually from 46.2 µM), for the others: at the highest dose activity change, negative = growth inhibition, actives largely listed as inhibitors. 420,000 compounds, 15% hits; note: potency is the fitted concentration of half-maximal effect; nearly all actives have a fitted effect of over 55% in size
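Compound effects on proliferation are scored in DT40 Tdp1-/-;hTDP1 cells in the absence of CPT. ATP levels (CellTiter-Glo luminescence) are recorded after a ≥48 hr, 37 °C incubation.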
HT1080NT lethal: qHTS for induction of synthetic lethality in tumor cells producing 2HG: qHTS for the HT-1080-NT fibrosarcoma cell line; HT-1080-NT fibrosarcoma viability, CellTiter-Glo ATP luminescence, 48 h; Potency, µM (titrated, usually from 46.1 µM), for the others: top-dose activity, negative = less viability, actives largely listed as cytotoxic; 360,000 compounds, 1.6% hits; AID 686970, 2013;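 note: NT is the 2HG producing partner of a matched IDH1 knockdown line; potency is the fitted concentration of half-maximal effect; 0% = DMSO-treated cells and -100% = media-only wells without cells; nearly all actives have a fitted effect of over 55% in size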
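Viability by CellTiter-Glo luminescence after 48 h compound exposure at 37C of HT-1080-NT cells (750/well, RPMI, 5% FBS). % activity scaled between DMSO wells and medium-only wells, then curve-fitted and categorized by curve class.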
ELG1 DNA repair: qHTS screen for small molecules that inhibit ELG1-dependent DNA repair in human embryonic kidney (HEK293T) cells expressing luciferase-tagged ELG1; Potency, µM (top dose mostly 46.1 µM), for the others: at the top dose activity change, negative = inhibition, hits mostly inhibitors; 330,000 compounds, 2.3% hits; HEK293T ELG1-luciferase reporter, luminescence, 16 h; DNA damage induced by 5-fluorouridine; note: potency is the fitted concentration of half-maximal effect; nearly all actives have a fitted effect of over 55% in size
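Reporter activity after DNA damage by 5-fluorouridine is monitored. Compound-treated cells incubate 16 hr at 37 °C, then ONE-Glo is added for 30 min before luminescence reading.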
* hit, by the source's call; [ ] = dose if it differs, or a comment. The list is not random: actives were taken first. Their share in the collection is about 19%. Unless noted, calls come from the whole dose curve; as a rule, active = well fitted curve in the direction sought with a large enough effect; inconclusive = small, poorly fitted or top-dose-only effect, or another doubt; inactive = no such curve, though single readings can be large; an effect the other way counts as inactive or inconclusive. Unless noted, % is set by controls: 0 for no effect and ±100 for the full control effect.

For COc1cccc(CNC(=O)c2cccc(Br)c2)c1 the results were HT1080 IDH1KD tx 11%, IL1B secr inh 4, DT40 TDP1 CPT inconclusive, DT40 TDP1 no CPT inconclusive, HT1080NT lethal 1% and ELG1 DNA repair -4%.
For N#C/C(=C/c1ccc(C(=O)O)cc1)C(=O)Nc1ccccc1 the results were HT1080 IDH1KD tx 26%, IL1B secr inh 0, DT40 TDP1 CPT -10%, DT40 TDP1 no CPT -17%, HT1080NT lethal 25% and ELG1 DNA repair 2%.
Screening CCS(=O)(=O)c1nc(S(=O)(=O)c2ccc(Cl)cc2)c(N2CCC(C(N)=O)CC2)s1 returned HT1080 IDH1KD tx 4%, IL1B secr inh -18, DT40 TDP1 CPT 10%, DT40 TDP1 no CPT 14%, HT1080NT lethal 5% and ELG1 DNA repair 1%.
Oc1cccc2c(NC(=S)Nc3ccc(SC(F)F)cc3)cccc12 was read as HT1080 IDH1KD tx -13%, IL1B secr inh 29, DT40 TDP1 CPT inconclusive, DT40 TDP1 no CPT inconclusive, HT1080NT lethal -1% and ELG1 DNA repair -1%.
Screening Cc1cc2nc(/N=C(\N)NC(=O)N3c4ccccc4Sc4ccccc43)nc(C)c2cc1C returned HT1080 IDH1KD tx 22%, IL1B secr inh -7, DT40 TDP1 CPT inconclusive, DT40 TDP1 no CPT 15µM*, HT1080NT lethal 19% and ELG1 DNA repair -2%.
COc1c(C)cccc1C(=O)NC(=S)Nc1ccccc1N1CCCC1 was read as HT1080 IDH1KD tx 1%, IL1B secr inh -8, DT40 TDP1 CPT inconclusive, DT40 TDP1 no CPT -15%, HT1080NT lethal -12% and ELG1 DNA repair 23%.
CC(C)CCNC(=O)C12CN(Cc3ccccc3)CC1C(c1cccc([N+](=O)[O-])c1)=NO2 (stereo unspecified) was read as HT1080 IDH1KD tx -8%, IL1B secr inh -12, DT40 TDP1 CPT -29%, DT40 TDP1 no CPT inconclusive, HT1080NT lethal 0% and ELG1 DNA repair inconclusive.
COc1cc(NC(=O)c2ccccc2)c(OC)cc1Cl was read as HT1080 IDH1KD tx -14%, IL1B secr inh 9, DT40 TDP1 CPT -28%, DT40 TDP1 no CPT inconclusive, HT1080NT lethal -19% and ELG1 DNA repair -8%.
Screening Cc1ccc(NC(=O)CN2CCCN(S(=O)(=O)c3ccc(Br)s3)CC2)cc1 returned HT1080 IDH1KD tx -13%, IL1B secr inh -28, DT40 TDP1 CPT 18µM*, DT40 TDP1 no CPT 18µM*, HT1080NT lethal -6% and ELG1 DNA repair inconclusive.
For CCC(C)C(NC(=O)C(C)NC(=O)CNC(=O)OC(C)(C)C)C(N)=O (stereo unspecified) the results were HT1080 IDH1KD tx 17%, IL1B secr inh 6, DT40 TDP1 CPT inconclusive, DT40 TDP1 no CPT inconclusive, HT1080NT lethal 1% and ELG1 DNA repair 5%.
`CCOC(=O)C(Cc1ccccc1)NC(=O)CNC(=O)CNC(=O)OCc1ccccc1` (stereo unspecified) gave HT1080 IDH1KD tx -7%, IL1B secr inh -88*, DT40 TDP1 CPT -3%, DT40 TDP1 no CPT -23%, HT1080NT lethal -19% and ELG1 DNA repair 17%.
For O=C(NCc1cccc(Cl)c1)c1ccc(NC(=O)N2CC3CCCN3c3ccccc32)cc1 (stereo unspecified) the results were DT40 TDP1 CPT 23µM* and DT40 TDP1 no CPT 13µM*.
Screening COc1cccc2sc(N(CCN(C)C)C(=O)c3ccc(S(=O)(=O)N4CCCC4)cc3)nc12 returned HT1080 IDH1KD tx -18%, IL1B secr inh inactive, DT40 TDP1 CPT 2%, DT40 TDP1 no CPT inconclusive, HT1080NT lethal 2% and ELG1 DNA repair inconclusive.
`COc1ccc(-c2csc(C(O)(c3ccccc3)C(F)(F)F)n2)cn1` (stereo unspecified) gave HT1080 IDH1KD tx -29%, IL1B secr inh -18, DT40 TDP1 CPT inconclusive, DT40 TDP1 no CPT inconclusive and HT1080NT lethal 23µM*.
`CC(C)(CNC(=O)c1cnn(-c2nccc(-c3cccs3)n2)c1C1CC1)N1CCOCC1` gave DT40 TDP1 CPT -11%[9.04 µM] and DT40 TDP1 no CPT -18%.
For COc1ccc(NS(=O)(=O)c2ccc3c(c2)CC(C)N3C(=O)C2CCC2)cc1OC (stereo unspecified) the results were DT40 TDP1 CPT 1µM* and DT40 TDP1 no CPT 0.65µM*.
For COc1ccccc1C(CCNCc1ccc(N(C)C)cc1)c1ccc(OC(C)C)cc1 (stereo unspecified) the results were HT1080 IDH1KD tx inconclusive, IL1B secr inh -101*, DT40 TDP1 CPT 21µM*, DT40 TDP1 no CPT 7.3µM*, HT1080NT lethal inconclusive and ELG1 DNA repair -5%.
COc1cccc(-c2cc(N3C(=O)Nc4ccccc4N3O)n[nH]2)c1 was read as HT1080 IDH1KD tx 10%, IL1B secr inh 14, DT40 TDP1 CPT -23%, DT40 TDP1 no CPT 4%, HT1080NT lethal 11% and ELG1 DNA repair inconclusive.
For O=c1c2c(C(F)(F)F)cc(C(F)(F)F)nc2[nH]n1-c1ccccc1 the results were HT1080 IDH1KD tx inconclusive, IL1B secr inh -75*, DT40 TDP1 CPT 14µM*, DT40 TDP1 no CPT inconclusive, HT1080NT lethal inconclusive and ELG1 DNA repair 26µM*.
For NC(=O)c1cccc(S(=O)(=O)N2CCCCC2)c1 the results were HT1080 IDH1KD tx -9%, IL1B secr inh 20, DT40 TDP1 CPT -26%, DT40 TDP1 no CPT 1%, HT1080NT lethal 6% and ELG1 DNA repair -1%.
For Cc1noc(C)c1COC(=O)c1cnc(Cl)c(Cl)c1 the results were HT1080 IDH1KD tx inconclusive, IL1B secr inh -54*, DT40 TDP1 CPT 22%, DT40 TDP1 no CPT 16%, HT1080NT lethal inconclusive and ELG1 DNA repair inconclusive.
For CC(=O)c1ccc(-c2cnc3c(NC=O)cc(-c4cccc(C(=O)N(C)C)c4)cn23)cc1 the results were HT1080 IDH1KD tx inconclusive, IL1B secr inh 9, DT40 TDP1 CPT 5.2µM*, DT40 TDP1 no CPT 7.3µM* and HT1080NT lethal inconclusive.
For CC1(C)N=C(N)N=C(N)N1CCCCc1ccccc1 the results were HT1080 IDH1KD tx 0.15µM*, IL1B secr inh 10, DT40 TDP1 CPT 2.1µM*, DT40 TDP1 no CPT 0.52µM* and HT1080NT lethal inconclusive.
